Source: PubChem BioAssay
GLP1R ag: GLP-1 receptor (human) agonism. P43220. HEK293 GLP-1R CRE-luciferase, luminescence, 4-6 h; cells express a hypersensitive GLP-1R form. Potency, µM (titrated, usually from 45.6 µM), actives largely listed as activators. 380,000 tested, 0.007% active. AID 624172
Target sequence (P43220 whole entry, looked up): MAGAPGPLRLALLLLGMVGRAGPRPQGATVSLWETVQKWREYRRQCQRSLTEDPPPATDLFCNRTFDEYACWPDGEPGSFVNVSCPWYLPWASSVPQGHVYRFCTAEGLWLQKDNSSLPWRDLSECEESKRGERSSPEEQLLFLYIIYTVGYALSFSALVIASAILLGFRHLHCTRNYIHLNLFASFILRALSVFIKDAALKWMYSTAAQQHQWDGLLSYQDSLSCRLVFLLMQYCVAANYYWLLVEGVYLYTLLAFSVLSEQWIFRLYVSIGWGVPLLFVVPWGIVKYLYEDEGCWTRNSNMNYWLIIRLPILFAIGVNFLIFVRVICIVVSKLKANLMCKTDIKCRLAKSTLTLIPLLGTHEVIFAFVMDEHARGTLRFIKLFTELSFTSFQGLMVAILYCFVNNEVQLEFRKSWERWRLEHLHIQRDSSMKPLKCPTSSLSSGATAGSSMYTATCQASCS
RGS4 inhibitor: blocks human RGS4-accelerated GTP hydrolysis; Transcreener GDP fluorescence polarization, RGS4-accelerated GTP hydrolysis; 390,000 tested, 0.039% active; Potency, µM (series often up to 114 µM), actives largely listed as inhibitors; P49798; further: nearly all actives have a fitted effect of over 75% in size
Target sequence (P49798 whole entry, looked up): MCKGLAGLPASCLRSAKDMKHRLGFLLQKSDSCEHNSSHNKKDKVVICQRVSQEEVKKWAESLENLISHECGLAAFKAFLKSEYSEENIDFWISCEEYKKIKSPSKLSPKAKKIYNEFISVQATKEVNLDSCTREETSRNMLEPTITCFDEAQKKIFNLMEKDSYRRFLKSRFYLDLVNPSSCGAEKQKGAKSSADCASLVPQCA
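MLSMR compounds (23 nl, pin-transferred) preincubated 10 min at room temperature with a 500nM (2x) first reagent, then RGS4 at 900nM (2x) plus Transcreener GDP mix added; fluorescence polarization (620/688 nm) read before and after 90 min at 30 °C.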
GCN5L2 inh: blocks human GCN5L2 histone acetyltransferase; AID 504327; Potency, µM (highest dose often 58.9 µM), usual class: inhibitors; Q92830; 390,000 tested, 0.21% active; GCN5L2 HAT assay, ThioGlo1 CoA-SH fluorescence
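Free CoA generated was detected with ThioGlo1 (50uM) fluorescence at Ex340nm/Em540nm, read immediately and after 20 min at room temperature. Enzyme, 20 nM in HEPES pH 7.5 buffer, saw compounds 15 min before adding 75uM H3(1-25) peptide and 70uM acetyl-CoA.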
PTHR1 agonist: agonists of human PTHR1 parathyroid hormone receptor. Potency, µM (titrated, usually from 115 µM), most hits filed as activators. 410,000 tested, 0.075% active. HEK293 GP2 PTHR1 cells, GloSensor cAMP luminescence, 1 h. Q03431; further: nearly all actives have a fitted effect of over 55% in size
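HEK-293-derived GP2 cells expressing PTHR1 and a GloSensor cAMP reporter, 3,000/well, plated overnight, given luciferin plus IBMX (each 0.5 mM as added) for 1 h at 37 °C, then compound for 1 h at 37 °C. Luminescence was read after 15 min at room temperature.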
GLP-1R inv ag: inverse agonists of human GLP-1 receptor | P43220 | Potency, µM (doses to about 38.3 µM), hits mostly inhibitors | 410,000 tested, 1.6% active | AID 624417 | HEK293 GLP-1R CRE-luciferase, luminescence, 24 h; GLP-1R form is constitutively active; further: nearly all actives have a fitted effect of over 55% in size
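Constitutively active GLP-1R drives a cAMP-responsive luciferase in stably transfected HEK293 cells; test compounds are added after overnight (12 h) attachment and left 24 hr, and signal loss in luminescence marks inhibition.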
HEK293 tox: cytotoxicity in counter-screen for GLP-1R inverse agonists | 410,000 tested, 0.13% active | HEK293 cAMP-luciferase reporter cells, luminescence, 24 h | Potency, µM (doses to about 38.3 µM), actives largely listed as inhibitors | AID 624418;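 further: loss of luciferase light is scored as toxicity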
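Cells in DMEM/10% Nu serum/1% pen-strep, 1536-well format. Pre-incubated 12 h, dosed with 23 nL compound, incubated a further 24 h. Luciferase detection, 12 min at room temp, luminescence.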
A number is an active result; . = inactive; ? = inconclusive; / = no result given; [ ] = remark or other dose. The list is not random: actives were taken first. Their share in the collection is about 1.8%. The call rests on the fitted dose curve; in most records, active means well fitted curve in the direction sought with a large enough effect; inconclusive means small, poorly fitted or top-dose-only effect, or another doubt; inactive means no such curve, though single readings can be large; an effect the other way counts as inactive or inconclusive.

SMILES	GLP1R ag	RGS4 inhibitor	GCN5L2 inh	PTHR1 agonist	GLP-1R inv ag	HEK293 tox
Cc1sc2ncn(CC(=O)N(C)c3cccc(C(F)(F)F)c3)c(=O)c2c1S(=O)(=O)N1CCN(c2ncccn2)CC1	.	.	.	.	.	.
COc1cccc(-c2ncc3ccccc3c2COC(=O)c2ccc(F)cc2)c1	.	.	.	.	11µM	.
Cc1cc(OC(=O)c2ccc(Cl)cc2Cl)c([N+](=O)[O-])c(=O)[nH]1	.	.	.	.	.	.
CCn1cc2nc(SCc3ccc(F)cc3)n(CCc3ccccc3)c(=O)c2n1	/	.	.	.	7.94µM	.
O=C1OCCN1C(=O)[C@H]1[C@H](c2ccc([N+](=O)[O-])cc2)C(c2ccc(F)cc2)=NN1c1ccc(Br)cc1	.	.	.	.	10µM	.
CCCCN1CC(COCc2ccccc2)Oc2cccc(OCCN3C(=O)[C@@H]4[C@H](C3=O)C3C=C[C@H]4C3)c2S1(=O)=O (stereo not given in full)	.	.	/	.	10µM	.
COc1ccccc1CCNC(=O)c1cccn1-c1nnc(N2CCCC2)s1	/	.	.	.	.	.
Cn1c(-c2c(N)n(C3CCCC3)c3nc4ccccc4nc23)nc2ccccc21	.	.	.	.	3.98µM	.
COc1ccc(N2C(=O)CSC23C(=O)N(CC(=O)Nc2ccccc2F)c2ccccc23)cc1 (stereo not given)	.	.	.	.	.	.
O=C(c1ccc(CS(=O)c2ccccc2Cl)o1)N1CCN(c2cccc(Cl)c2)CC1 (stereo not given)	/	.	.	.	0.89µM	?
CCc1ccc(-c2cc(C)no2)cc1S(=O)(=O)N1CCCN(Cc2ccc(F)cc2)C1	.	.	.	.	2.51µM	.
COc1ccc(NS(=O)(=O)c2cc3c(cc2C)N(C)CCO3)cc1	.	.	?	.	?	.
O=C(O)C(Cc1ccccc1)N1C(=O)/C(=C/C=C/c2ccco2)SC1=S (stereo not given)	.	?	8.9µM	.	.	.
COc1ccccc1C(=O)Nc1ccc(Cc2ccncc2)cc1	.	.	.	.	.	.
Fc1ccc(C(c2nnnn2Cc2cccs2)N2CCN(c3ccccc3)CC2)cc1 (stereo not given)	.	.	.	.	7.9µM	.
COc1cccc(-c2nc(SCC(=O)NC3CCCC3)c(-c3ccc(C)cc3)[nH]2)c1	/	.	.	.	?	.
O=C(Nc1cccc2c1CCCC2)c1ccc(Cl)c([N+](=O)[O-])c1	.	.	.	.	.	.
CCN(C(=O)CSc1n[nH]c(N)n1)C1CCCCC1	.	.	.	?	.	.
Fc1ccc(N2N=C(c3cccs3)CC2c2ccccc2)cc1 (stereo not given)	.	.	.	.	11µM	.
COCc1ccc(C(=O)NC2CCCc3c2cnn3-c2cc(C)cc(C)c2)s1 (stereo not given)	.	.	.	.	7.1µM	.
CCOc1ccc(C(=O)COC(=O)c2c(-c3ccccc3)noc2C)cc1	.	.	.	.	10µM	?
Cc1ccc(S(=O)(=O)Nc2ccc(NC(=O)Nc3cccc(C(F)(F)F)c3)cc2)cc1	.	.	.	.	?	?
CC(C)(C)NC(=O)CSc1nccn1Cc1ccccc1	.	.	3.5µM	.	.	.
O=C(CN1CCN(Cc2ccc(F)cc2)C1=O)NCc1ccccc1	.	.	.	.	.	.
Cc1ccc2c(=O)cc(C(=O)Nc3c(C(=O)c4ccccc4)oc4ccccc34)oc2c1	/	.	.	.	.	.
SMILES	GLP1R ag	RGS4 inhibitor	GCN5L2 inh	PTHR1 agonist	GLP-1R inv ag	HEK293 tox
CC1(C)C2CCC1(C)C(OCCNCCOC(=O)Nc1ccccc1)C2 (stereo not given)	.	.[11.4 µM]	.	.	11µM	.
COc1ccccc1C(CNC(=O)c1ccc(-c2ccccc2Cl)o1)N1CCCC1 (stereo not given)	.	.	.	.	4.5µM	?
CNc1ncnc(Sc2ccc(Cl)cc2)c1[N+](=O)[O-]	.	.	.	.	.	.
CCOC(=O)C(=O)NNc1ccc(F)cc1	.	.	.	.	0.89µM	.
CCOc1cc(S(=O)(=O)n2cc(-c3ccc(F)cc3)c(N)n2)cc(OCC)c1OCC	.	.	.	.	2.24µM	?
Cc1cc(Br)c2c(c1)C(O)(N1CCCCC1C)C(=O)N2 (stereo not given)	.	.	.	.	11µM	.
C=C(C)COc1ccc(-c2ncncc2Oc2ccc(OC)cc2)c(O)c1	.	.	.	.	10µM	.
COc1cc(OC)cc(C(=O)N[C@H](C(=O)Nc2nc3ccc(S(C)(=O)=O)cc3s2)C(C)C)c1	.	.	.	.	.	.
Cc1c(Br)c([N+](=O)[O-])nn1CC(=O)N1CCN(C23CC4CC(CC(C4)C2)C3)CC1	.	.	.	.	10µM	.
CCOC(=O)c1c(NC(=O)C(C)Sc2cn(CCNC(=O)c3ccccc3OC)c3ccccc23)sc2c1CCC2 (stereo not given)	.	.	.	.	?	.
C/C(=N\NC(=O)C1CCCC1)c1ccc(Cl)cc1	.	.	.	.	.	.
CC(C)N(C(=O)c1nn(C)c2c1CSc1ccccc1-2)C1CCCCC1	.	.	.	.	10µM	.
CN1CCc2c(sc3c2C(=O)NC(c2cn(Cc4ccccc4)c4ccccc24)N3)C1 (stereo not given)	.	.	.	.	4µM	.
O=C(Cn1cc(C(F)(F)F)ccc1=O)NC1CCCC1	.	.	.	.	.	.
CCc1cccc(CC)c1N1C(=O)C2=C(SCCCS2)C1=O	.	/	/	.	?	.
O=C(O)c1ccc(C(S(=O)(=O)c2ccccc2)S(=O)(=O)c2ccccc2)cc1	.	/	/	.	.	.
O=C(Nc1ccc(Br)cc1F)C1CCN(c2nc3ccccc3[nH]2)CC1	/	.	.	.	.	.
COc1ccc(N2CC(NC(=O)C3CC3)CC2=O)cc1OC (stereo not given)	.	.	.	.	.	.
CC(C)Cn1c(N)c(C(=O)COC(=O)CC23CC4CC(CC(C4)C2)C3)c(=O)n(C)c1=O	.	.	.[0.501 µM]	.	2.82µM	.
CCOc1ccc(NC(=O)CN(C)C(=O)c2cn(-c3ccc(F)cc3)nc2-c2cccc(OC)c2)cc1OCC	.	.	.	.	4.5µM	.
COc1ccc(-c2nn3c(-c4cc(-c5ccccc5)n[nH]4)nnc3s2)cc1	/	.	/	/	/	/
O=C(CN1c2ccccc2Sc2ccccc21)N/N=C/c1ccc([N+](=O)[O-])cc1	.	.	.	.	13µM	.
O=C(O)c1cc(NC(=O)c2ccc([N+](=O)[O-])cc2)cc(NC(=O)c2ccc([N+](=O)[O-])cc2)c1	.	.	.	.	.	.
Nc1sc(Cc2ccccc2)cc1C(=O)c1c(-c2ccccc2)[nH]c2ccccc12	/	/	/	.	5.62µM	?
COc1cc(C(=O)N2CCN(c3ccccc3)CC2)c([N+](=O)[O-])cc1OC	.	.	.	.	.	.
Cc1ccc(Cl)cc1N1CCN(S(=O)(=O)c2ccc3c(c2)OCCO3)CC1	.	.	.	.	10µM	.
Cc1ccn2c(c1)nc(=S)n2C(=O)c1ccccc1	.	.	.	.	2.5µM	.
